# Screening data as filed in PubChem BioAssay.
# Hits are enriched below; roughly 32% of the tested compounds scored in any of these assays.
# CYP2C9 act: increases human cytochrome P450 2C9 activity | recombinant CYP2C9, luciferin-H conversion, luminescence; active compounds read high; factor 1 = untreated enzyme, 0 = blocked | activation factor at 5 µM | AID 1024 | actives 1.4% (n = 96,000);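 active = activation factor of 2 or more for CYP2C9 at a 5 µM dose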;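 note: 0 = sulfaphenazole-blocked wells and 1 = vehicle-only wells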
# PostGolgi ctrl: inhibits growth of the yeast control strain; efflux-deficient yeast background strain, growth absorbance A615, 16 h; inhibition, % at 10 µM; AID 738; actives 5% (n = 98,000)
# CYP2C19 inh: inhibitors of human CYP2C19. CYP2C19 Supersomes, luciferin-H EGE luminescence, 30 min. AID 778. inhibition, % at 5 µM. actives 21% (n = 96,000);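 active = CYP2C19 inhibition above a set limit at 5 µM in the primary screen, cut at about 50% in these data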;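 note: plate controls were negative control wells for no effect and 2.5 mM tranylcypromine positive control for full effect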
# CYP2C9 inhib: human CYP2C9 inhibition | P11712 | CYP2C9 Supersomes, luciferin-H conversion, luminescence | inhibition, % at 5 µM | actives 20% (n = 96,000) | AID 777;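 active = blocking of liver enzyme CYP2C9 beyond about 50% at 5 µM, limit read from the data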
# PostGolgi yeast: growth inhibition of a yeast mutant, post-Golgi transport screen; actives 0.9% (n = 98,000); post-Golgi transport phenotypic cell assay; AID 739; inhibition, % at 10 µM;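 note: yeast cells grown in 1536-well plates; yeast grown about 18 h at 30C before absorbance read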
# CYP2C19 activ: cytochrome P450 2C19 (human) activation | P33261 | recombinant CYP2C19, luciferin-H EGE luminescence; active compounds read high; 0 = fully inhibited enzyme, 1 = untreated enzyme | activation factor at 5 µM | 96,000 tested, under 10 active | AID 1025;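 active = activation factor of at least 2 at 5 µM in the primary screen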;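 note: 0 = wells with 2.5 mM tranylcypromine and 1 = vehicle-only wells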
# * marks the source's active call; other numbers are inactive results. Cut-off read from the data, not from the text of the source, unless noted: active = inhibition above about 30%; inactive = the rest.
SMILES,CYP2C9 act,PostGolgi ctrl,CYP2C19 inh,CYP2C9 inhib,PostGolgi yeast,CYP2C19 activ
O=C(/C=C/Nc1ccccc1)c1ccccc1,0.7,4,55*,34,-4,0.5
COCCCNCCOCCOc1ccc(C)cc1[N+](=O)[O-],0.9,-11,39,7,2,0.6
CSc1ccc(C(=S)N2CCN(Cc3ccccc3)CC2)cc1,0.6,22,52*,41,-9,0.5
O=C(CN1CCN(c2ccc(F)cc2)CC1)Nc1cc(C(F)(F)F)ccc1Cl,1.2,48*,-5,-16,-4,1.1
CCOC(=O)N1CCC(NC(=O)C(CC(C)C)NC(=O)C2CCC(C)CC2)CC1 (configuration not stated),1,11,38,3,1,0.6
COc1cccc(CN2CCN(CC(=O)Nc3ccccc3Cl)CC2)c1,0.6,5,41,35,-4,0.6
CCc1nc2ccc(C)cc2c(C(=O)NC2CCCCC2C)c1C (configuration not stated),0.3,5,21,71*,2,0.8
COc1ccc(OC)c(-n2c(-c3ccc(S(C)(=O)=O)cc3)cc(C=O)c2C)c1,0.3,-5,60*,66*,0,0.4
